Assay [1] in a line: qHTS assay to identify small molecule agonists of the vitamin D receptor (VDR) signaling pathway - cell viability counter screen (AID 743224; active means well fitted curve in the direction sought with a large enough effect in the repeat runs; an effect the other way counts as inactive or inconclusive; further: nearly all actives have a fitted effect of over 50% in size; further: potency means the concentration at half of the fitted maximal effect). The procedure, abridged: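 Here cell health was gauged by luminescent ATP detection (CellTiter-Glo, 30 min RT) in VDR-bla cells that had been incubated with test compounds for 16 h at 37C and 5% CO2.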
Assay [2] in a line: qHTS assay to identify small molecule antagonists of the vitamin D receptor (VDR) signaling pathway - cell viability counter screen (AID 743225; active means well fitted curve in the direction sought with a large enough effect in the repeat runs; an effect the other way counts as inactive or inconclusive; further: nearly all actives have a fitted effect of over 50% in size). The procedure, abridged:
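Parallel cytotoxicity test: VDR-UAS-bla HEK 293T, 3 nM (final) 1-alpha,25-dihydroxyvitamin D3 with test compound, 16 h, 37C. Endpoint is CellTiter-Glo luminescence in the same wells.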

Assay [3] is described as follows: qHTS assay to identify small molecule agonists of the NFkB signaling pathway - cell viability counter screen (AID 1159515). Further: nearly all actives have a fitted effect of over 55% in size. Further: potency means the concentration at half of the fitted maximal effect. The procedure, abridged:
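5 hr compound treatment of NFkB-bla ME-180 cells (2,000/well, seeded overnight beforehand), followed by reporter substrate for 1.5 hr. CellTiter-Glo added afterward; luminescence after 30 min RT.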

A short description of assay [4]: qHTS assay to identify small molecule agonists of the endoplasmic reticulum stress response signaling pathway (AID 1159516; active means well fitted activation curve with a large enough effect in the signal ratio in the repeat runs, not every such curve was filed as active; the % refers to the signal ratio). The procedure, abridged:
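Reporter HeLa cells (ESRE-beta-lactamase) underwent 5 hr compound incubation at 37 C and 5% CO2 in quantitative HTS format. Detection followed 2 hr of FRET substrate loading at room temperature.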

The nature of assay [5]: qHTS assay to identify small molecule agonists of the endoplasmic reticulum stress response signaling pathway - cell viability counter screen (AID 1159517).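 Further: HeLa cells carrying an ER stress response element beta-lactamase reporter; series mostly up to about 61 µM; nearly all actives have a fitted effect of over 50% in size.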 The procedure, abridged: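 ESRE-bla HeLa cells, 1,500 per well, seeded overnight then treated with compounds for 5 hr at 37 C. After the beta-lactamase read, viability in the same wells is measured by CellTiter-Glo luminescence after 30 min at room temperature.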

Assay [6] is described as follows: qHTS assay to identify small molecule antagonists of the retinoid-related orphan receptor gamma (ROR-gamma) signaling pathway - cell viability counter screen (AID 1159520; active means well fitted curve in the direction sought with a large enough effect in the repeat runs; an effect the other way counts as inactive or inconclusive; further: nearly all actives have a fitted effect of over 50% in size). The procedure, abridged: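 Tet-on ROR gamma CHO cells were given compounds for 2 hr, then doxycycline hyclate at 1 uM final, and incubated 16 hr at 37 C. Viability was measured as ATP content by CellTiter-Glo luminescence.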

Assay [7] concerns the target Nuclear receptor ROR-gamma (Homo sapiens) (UniProt P51449). Briefly: qHTS assay to identify small molecule antagonists of the retinoid-related orphan receptor gamma (ROR-gamma) signaling pathway (AID 1159521; active means well fitted curve in the direction sought with a large enough effect in the repeat runs; an effect the other way counts as inactive or inconclusive; further: nearly all actives have a fitted effect of over 50% in size; further: potency means the concentration at half of the fitted maximal effect). The procedure, abridged: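 Decreased RORE-driven luciferase luminescence indicates antagonism. Tet-on RORγ CHO cells received compound, then 1 uM final doxycycline 2 h later; signal read after 16 h incubation.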

The nature of assay [8]: qHTS assay to identify small molecule agonists of the AP-1 signaling pathway - cell viability counter screen (AID 1159525). Further: nearly all actives have a fitted effect of over 55% in size. The procedure, abridged: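 AP-1-bla ME-180 cells in Opti-MEM with 0.5% dialyzed FBS, compound exposure 5 h at 37 C in 15-point titration. Viability read in the same wells as ATP content by CellTiter-Glo luminescence, normalised to tetra-n-octylammonium bromide and DMSO controls.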

A short description of assay [9]: qHTS assay to identify small molecule agonists of the AP-1 signaling pathway (AID 1159526).
For assay [10], the target named is Retinoic acid receptor RXR-alpha (Homo sapiens) (UniProt P19793). Briefly: qHTS assay to identify small molecule agonists of the RXR signaling pathway (AID 1159527). Further: nearly all actives have a fitted effect of over 35% in size. Further: potency means the concentration at half of the fitted maximal effect. The procedure, abridged: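 16 hr incubation of compound-treated RXR-alpha-UAS-bla HEK 293T cells (2% charcoal-stripped FBS, 37 C) preceded a 2 hr room-temperature LiveBLAzer FRET substrate step and blue/green fluorescence measurement.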
Chain of Retinoic acid receptor RXR-alpha (Homo sapiens) (P19793 whole entry, looked up): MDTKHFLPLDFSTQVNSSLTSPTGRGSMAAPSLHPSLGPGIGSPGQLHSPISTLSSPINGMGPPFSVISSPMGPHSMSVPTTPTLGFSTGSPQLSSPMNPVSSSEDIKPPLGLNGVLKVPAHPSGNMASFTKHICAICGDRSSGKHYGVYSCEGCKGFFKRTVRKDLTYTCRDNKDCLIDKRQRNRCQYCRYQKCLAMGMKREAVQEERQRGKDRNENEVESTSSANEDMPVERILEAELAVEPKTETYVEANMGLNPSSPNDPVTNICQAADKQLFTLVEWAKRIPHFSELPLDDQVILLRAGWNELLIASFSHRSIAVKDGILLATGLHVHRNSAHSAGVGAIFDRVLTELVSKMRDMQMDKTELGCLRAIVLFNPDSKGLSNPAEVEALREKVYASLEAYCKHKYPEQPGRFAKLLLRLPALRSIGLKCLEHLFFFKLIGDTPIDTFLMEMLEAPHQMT

“And” between values parts separate entries of the source, which are not always exact repeats. Equal entries are not always repeated. Results filed as inconclusive are left out. A structure can be active in one record and inactive in another. The source made the active and inactive calls. Unless noted, the call rests on the fitted dose curve.

`CCOP(=O)(OCC)OCC`: the Potency result in [1], in assay [2], in assay [3], in assay [4], in assay [5] and in assay [6] was “inactive” each time. For the same molecule, the Potency result in assay [7] and in assay [8] was “inactive” throughout. For the same molecule, the outcome in assay [9] was inactive. Further, in assay [10], the Potency is 5.49 µM (active).

For the molecule `COc1ccc(C=O)cc1OC`, the Potency entry in assay [1], in assay [2], in assay [3], in assay [4], in [5] and in assay [6] was “inactive” each time. Besides, the Potency entry in assay [7], in [8] and in [10] was “inactive” throughout. Moreover, the call in assay [9] was inactive.

For `N#CCCCCC#N`, the Potency result in assay [1], in assay [2], in assay [3], in assay [4], in assay [5] and in assay [6] was “inactive” in each case. For the same molecule, the Potency entry in assay [7], in [8] and in [10] was “inactive” throughout. Moreover, the molecule was classed as inactive in assay [9].

With `CC(C)(O)C#N`, the Potency entry in [1], in [2], in [3], in [4], in [5] and in assay [6] was “inactive” throughout. The Potency entry in assay [7], in assay [8] and in assay [10] was “inactive” in each case. In addition, in assay [9], the molecule was called inactive.

On to `COP(=O)(NC(C)=O)SC` (configuration not stated), for which the Potency entry in assay [1], in [2], in assay [3], in assay [4], in assay [5] and in [6] was “inactive” each time. Moreover, the Potency result in assay [7], in assay [8] and in assay [10] was “inactive” throughout. In addition, in assay [9], the result was inactive.

Consider `CCOS(=O)(=O)OCC`, for which the Potency entry in assay [1], in assay [2], in assay [3], in assay [4], in [5] and in assay [6] was “inactive” each time. Also, the Potency result in assay [7], in [8] and in assay [10] was “inactive” each time. Further, in assay [9], the molecule was called inactive.

For `CCCCSP(=O)(SCCCC)SCCCC`, the Potency result in assay [1], in [2], in [3], in [4], in assay [5] and in [6] was “inactive” in each case. Moreover, the Potency entry in assay [7], in assay [8] and in assay [10] was “inactive” throughout. Further, the molecule was called inactive in assay [9].

In the case of `N#Cc1cccnc1`, the Potency result in assay [1], in assay [2], in [3], in assay [4], in [5] and in [6] was “inactive” each time. Further, the Potency result in assay [7], in assay [8] and in assay [10] was “inactive” in each case. The molecule was called inactive in [9].

Take `c1ccc(C2CO2)cc1` (configuration not stated): the Potency entry in assay [1], in [2], in [3], in [4], in assay [5] and in [6] was “inactive” each time. In addition, the Potency entry in assay [7] and in assay [8] was “inactive” throughout. Moreover, the molecule was called inactive in [9]. Also, in [10], the Potency entry was “inactive and 17.4 µM (active)”.

As for `Clc1ccccc1-c1nnc(-c2ccccc2Cl)nn1`, the Potency result in assay [1], in assay [2], in assay [3], in [4], in [5] and in [6] was “inactive” in each case. Moreover, the Potency result in assay [7], in assay [8] and in assay [10] was “inactive” throughout. The call in assay [9] was inactive.

`Clc1ccc(C(Cl)(Cl)Cl)cc1`: the Potency entry in assay [1], in [2], in assay [3], in assay [4], in assay [5] and in assay [6] was “inactive” each time. In addition, the Potency entry in assay [7], in [8] and in assay [10] was “inactive” in each case. For the same molecule, in assay [9], the call was inactive.

As to `O=P(OCCCl)(OCCCl)OCCCl`, the Potency result in [1], in assay [2], in assay [3], in assay [4], in assay [5] and in assay [6] was “inactive” in each case. Besides, the Potency entry in [7], in [8] and in [10] was “inactive” each time. For the same molecule, in assay [9], the molecule was called inactive.

As to `O=S(=O)(O)C(F)(F)C(F)(F)C(F)(F)C(F)(F)C(F)(F)C(F)(F)C(F)(F)C(F)(F)F`, the Potency result in assay [3], in assay [4], in assay [5], in assay [6], in assay [7] and in assay [8] was “inactive” in each case. The Potency entry in assay [10] is “inactive”. Moreover, the outcome in [9] was inactive.

As to `ClC(Cl)(Cl)Br`, the Potency entry in [1], in assay [2], in assay [3], in assay [4], in assay [5] and in assay [6] was “inactive” each time. Also, the Potency result in [7], in assay [8] and in [10] was “inactive” throughout. In addition, the call in [9] was inactive.

For the molecule `N#Cc1nn(-c2c(Cl)cc(C(F)(F)F)cc2Cl)c(N)c1S(=O)C(F)(F)F` (configuration not stated), the Potency in [1] was 24.7 µM (active) and inactive; in [7] it was 7.74 µM (active) and 16.8 µM (active). Besides, the Potency result in assay [3], in [4], in [5], in [6] and in assay [8] was “inactive” in each case. Besides, in [9], the outcome was inactive.

Turning to `Nc1ccc([N+](=O)[O-])cc1N`, the Potency entry in assay [1], in [2], in assay [3], in assay [4], in assay [5] and in assay [6] was “inactive” each time. Moreover, the Potency result in assay [10] was “inactive”. The Potency in [7] was 9.68 µM (active) and 30.6 µM (active). The molecule was called inactive in assay [9].

`Cc1ccc(N=CN(C)C=Nc2ccc(C)cc2C)c(C)c1`: the Potency is 39.1 µM (active) and 38.9 µM (active) in assay [1]; 54.9 µM (active) and inactive in [3]; 48.8 µM (active) and 54.4 µM (active) and inactive in assay [7]. For the same molecule, the Potency result in assay [2], in assay [4], in assay [5], in [6] and in assay [10] was “inactive” throughout. The molecule was called inactive in assay [9].

As for `OCCOCCO`, the Potency entry in [1], in [2], in assay [3], in assay [4], in [5] and in assay [6] was “inactive” each time. The Potency entry in [7] and in assay [8] was “inactive” in each case. In [9], the molecule was classed as inactive.

`O=C(O)CF`: the Potency entry in assay [1], in assay [2], in [3], in [4], in [5] and in assay [6] was “inactive” in each case. In addition, the Potency entry in assay [7], in [8] and in assay [10] was “inactive” in each case. Besides, in [9], the molecule was called inactive.

As to `O=C1Nc2ccc(Cl)cc2C(c2ccccc2)=NC1O` (configuration not stated), the Potency entry in [1], in [2], in assay [3], in [4], in assay [5] and in [6] was “inactive” each time. The Potency result in assay [7] and in [10] was “inactive” each time. Further, in assay [9], the call was inactive.

Turning to `Brc1ccc(Br)cc1`, the Potency entry in [1], in assay [2], in assay [3], in assay [4], in assay [5] and in [6] was “inactive” each time. The Potency result in [7] and in [10] was “inactive” throughout. The molecule was classed as inactive in [9].

Regarding `CNC(=O)CSP(=S)(OC)OC`, the Potency entry in [1], in [2], in assay [3], in assay [4], in assay [5] and in assay [6] was “inactive” throughout. Besides, the Potency result in [7] and in assay [10] was “inactive” in each case. Further, the call in [9] was inactive.

`O=[N+]([O-])/N=C1\NCCN1Cc1ccc(Cl)nc1`: the Potency result in assay [1], in [2], in [3], in [4], in [5] and in assay [6] was “inactive” in each case. Also, the Potency result in assay [7] and in assay [10] was “inactive” in each case. Besides, the call in assay [9] was inactive.

`CC(C)COC(=O)c1ccccc1C(=O)OCC(C)C`: the Potency entry in assay [1], in assay [2], in assay [3], in [4], in assay [5] and in assay [6] was “inactive” each time. Also, the Potency entry in assay [7], in assay [8] and in assay [10] was “inactive” in each case.

Turning to `N#CC(c1ccccc1)c1ccccc1`, the Potency result in assay [1], in assay [2], in assay [3], in [4], in assay [5] and in assay [6] was “inactive” throughout. Besides, the Potency entry in assay [7] and in assay [10] was “inactive” each time. In addition, the molecule was called inactive in [9].

The values are drawn from PubChem BioAssay (Tox21).
